# Measured values: paper PMC5540273 (PLoS ONE, 2017)
# Test system: T1, ASK1
# T1 construct: gene MAP3K5
# Conditions: concentration: 1 μM, replicates: in singlicate; n = 1
# 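Note: KINOMEscan kinase panel screen.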
row,SMILES,%Inh
1,CN(C)c1cc(-c2ccc3c(N)n[nH]c3c2)nc(N)n1 [GSK2219329],0%
2,COc1ccc(-n2cnc3c(N)ncnc32)cc1 [SKF-97236],0%
3,Cn1c(=O)c(F)c(Nc2ccc(I)cc2F)c2c(=O)n(OC[C@H](O)CO)cnc21,0%
4,COc1cc(Nc2nccc(N3CCC(NC(=O)C(C)c4ccc(Cl)cc4)C3)n2)cc(OC)c1OC (stereo not drawn) [GSK1379757],0%
5,COc1cc2ncn(-c3cc(OCCCc4ccccc4)c(C(N)=O)s3)c2cc1OC [GSK205189],0%
6,Cc1cccc(-c2nc(Nc3ccc4c(cnn4C)c3)c3ccccc3n2)n1 [GW876731],0%
7,Nc1nc(N)c2nc(-c3ccccc3)[nH]c2n1 [SKF-12778],7%
8,Cl.c1ccc(Cn2cnc3cc(Nc4ncnc5ccccc45)ccc32)cc1 [GW272142],4%
9,Nc1nccc2scc(-c3ccc4c(c3)CCN4C(=O)Cc3ccccc3)c12 [GSK2576924],6%
